Measured values as given in the supplement of paper PMC12645437, “Orthogonal IMiD-Degron Pairs Induce Selective Protein Degradation in Cells” (ACS Chemical Biology, 2025).
In all, about 8,300 sequences were measured (“log2 fold change of degron read counts, EGFP-low vs EGFP+ sorted cells (limma voom), compound-induced degradation”: median about -1.1, highest 2% from about 3.2 on). This is one part of a sample in which the highest values are shown more often than they occur.

B1: 46F_47H_49E_50I_52G_53R_54H_55F_67L_, Q9UKT9 (peptide)
chain: FHCEICGRHFTQKGNLLRHIKL
B2: 46F_47V_49N_50Q_52G_53A_54C_55F_67L_, Q9UKT9 (peptide)
chain: FVCNQCGACFTQKGNLLRHIKL
B3: 46L_47N_49P_50I_52G_53F_54E_55C_67L_, Q9UKT9 (peptide)
chain: LNCPICGFECTQKGNLLRHIKL
B4: 46F_47W_49E_50Q_52G_53A_54R_55F_67L_, Q9UKT9 (peptide)
chain: FWCEQCGARFTQKGNLLRHIKL
B5: 46F_47M_49P_50I_52G_53R_54P_55F_67L_, Q9UKT9 (peptide)
chain: FMCPICGRPFTQKGNLLRHIKL
B6: 46F_47S_49E_50I_52G_53R_54E_55F_67L_, Q9UKT9 (peptide)
chain: FSCEICGREFTQKGNLLRHIKL
B7: 46F_47A_49D_50Q_52G_53A_54S_55F_67L_, Q9UKT9 (peptide)
chain: FACDQCGASFTQKGNLLRHIKL
B8: 46F_47R_49E_50V_52G_53A_54T_55F_67L_, Q9UKT9 (peptide)
chain: FRCEVCGATFTQKGNLLRHIKL
B9: 46F_47Y_49E_50V_52G_53A_54T_55F_67L_, Q9UKT9 (peptide)
chain: FYCEVCGATFTQKGNLLRHIKL
B10: 46F_47G_49E_50V_52G_53A_54T_55F_67L_, Q9UKT9 (peptide)
chain: FGCEVCGATFTQKGNLLRHIKL
B11: 46F_47N_49E_50V_52G_53A_54T_55F_67L_, Q9UKT9 (peptide)
chain: FNCEVCGATFTQKGNLLRHIKL
B12: 46F_47C_49E_50V_52G_53A_54T_55F_67L_, Q9UKT9 (peptide)
chain: FCCEVCGATFTQKGNLLRHIKL
B13: 46F_47W_49E_50V_52G_53A_54T_55F_67L_, Q9UKT9 (peptide)
chain: FWCEVCGATFTQKGNLLRHIKL
B14: 46F_47S_49E_50V_52G_53A_54T_55F_67L_, Q9UKT9 (peptide)
chain: FSCEVCGATFTQKGNLLRHIKL
B15: 46F_47K_49E_50V_52G_53A_54T_55F_67L_, Q9UKT9 (peptide)
chain: FKCEVCGATFTQKGNLLRHIKL
B16: 46F_47M_49E_50V_52G_53A_54T_55F_67L_, Q9UKT9 (peptide)
chain: FMCEVCGATFTQKGNLLRHIKL
B17: 46F_47Q_49E_50V_52G_53A_54T_55F_67L_, Q9UKT9 (peptide)
chain: FQCEVCGATFTQKGNLLRHIKL
B18: 46F_47A_49E_50V_52G_53A_54T_55F_67L_, Q9UKT9 (peptide)
chain: FACEVCGATFTQKGNLLRHIKL
B19: 46F_47D_49E_50V_52G_53A_54T_55F_67L_, Q9UKT9 (peptide)
chain: FDCEVCGATFTQKGNLLRHIKL
B20: 46L_47L_49E_50I_52G_53F_54N_55C_67L_, Q9UKT9 (peptide)
chain: LLCEICGFNCTQKGNLLRHIKL
B21: 46F_47Y_49E_50I_52G_53R_54P_55F_67L_, Q9UKT9 (peptide)
chain: FYCEICGRPFTQKGNLLRHIKL
B22: 46F_47A_49N_50Q_52G_53H_54H_55F_67L_, Q9UKT9 (peptide)
chain: FACNQCGHHFTQKGNLLRHIKL
B23: 46F_47D_49N_50Q_52G_53A_54S_55F_67L_, Q9UKT9 (peptide)
chain: FDCNQCGASFTQKGNLLRHIKL
B24: 46F_47Y_49P_50I_52G_53H_54Y_55F_67L_, Q9UKT9 (peptide)
chain: FYCPICGHYFTQKGNLLRHIKL
B25: 46F_47W_49P_50I_52G_53A_54F_55F_67L_, Q9UKT9 (peptide)
chain: FWCPICGAFFTQKGNLLRHIKL
B26: 46L_47K_49N_50Q_52G_53F_54Q_55C_67L_, Q9UKT9 (peptide)
chain: LKCNQCGFQCTQKGNLLRHIKL
B27: 46F_47K_49D_50Q_52G_53A_54E_55F_67L_, Q9UKT9 (peptide)
chain: FKCDQCGAEFTQKGNLLRHIKL
B28: 46F_47V_49E_50V_52G_53A_54T_55F_67L_, Q9UKT9 (peptide)
chain: FVCEVCGATFTQKGNLLRHIKL
B29: 46F_47F_49E_50V_52G_53A_54T_55F_67L_, Q9UKT9 (peptide)
chain: FFCEVCGATFTQKGNLLRHIKL
B30: 46F_47L_49E_50V_52G_53A_54T_55F_67L_, Q9UKT9 (peptide)
chain: FLCEVCGATFTQKGNLLRHIKL

Target: T1, CRBN, Q96SW2
T1 chain: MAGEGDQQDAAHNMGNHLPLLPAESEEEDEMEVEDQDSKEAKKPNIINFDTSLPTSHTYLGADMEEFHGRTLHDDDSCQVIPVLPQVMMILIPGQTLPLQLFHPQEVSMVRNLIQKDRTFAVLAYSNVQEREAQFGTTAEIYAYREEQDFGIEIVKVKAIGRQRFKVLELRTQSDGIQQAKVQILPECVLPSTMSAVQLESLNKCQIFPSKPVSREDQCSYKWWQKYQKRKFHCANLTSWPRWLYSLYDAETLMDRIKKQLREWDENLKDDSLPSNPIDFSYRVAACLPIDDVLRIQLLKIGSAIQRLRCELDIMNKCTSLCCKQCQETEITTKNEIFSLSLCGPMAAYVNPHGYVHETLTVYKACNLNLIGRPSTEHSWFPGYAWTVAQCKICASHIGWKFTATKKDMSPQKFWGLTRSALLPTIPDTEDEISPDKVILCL
Experiment: log2 fold change of degron read counts, EGFP-low vs EGFP+ sorted cells (limma voom), compound-induced degradation; higher = more compound-induced degradation of the degron-EGFP fusion; degrons are variants of IKZF1/3 zinc finger 2; compound dose not given here
Settings: Jurkat, 18 h

[1] = compound: compound 19 (5-tert-butyl-thalidomide)
[2] = compound: compound 22 (5-morpholino-thalidomide)
[3] = compound: compound 33 (diphenyl IMiD analogue)
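Note: pooled lentiviral library of zinc finger degron-EGFP fusions in mCherry-positive Jurkat cells, FACS-sorted after compound exposure, with degron abundance counted by next-generation sequencing.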

Row | Sequence | log2 fold change of degron read counts [1] | log2 fold change of degron read counts [2] | log2 fold change of degron read counts [3] | log2 fold change of degron read counts (compound: thalidomide)
1 | B1 | -0.861 | -2.23 | -1.35 | -1.95
2 | B2 | -2.19 | -2.11 | -0.29 | -1.14
3 | B3 | 1.07 | -0.0323 | 0.322 | 1
4 | B4 | 1.69 | 3.12 | 0.0332 | -0.593
5 | B5 | 0.216 | 0.55 | 1.39 | 0.856
6 | B6 | -2.51 | -2.86 | -1.9 | -2.01
7 | B7 | -0.53 | -1.83 | -2.25 | -3.41
8 | B8 | -0.885 | -1.05 | 1.42 | 1.06
9 | B9 | 3.1 | 4.14 | 2.47 | 1.12
10 | B10 | 3.09 | 2.54 | 0.976 | 0.784
11 | B11 | 1.35 | 0.0506 | 0.168 | -0.31
12 | B12 | 1.77 | 2.12 | 2.55 | 2.46
13 | B13 | 2.75 | 3.75 | 1.87 | 0.335
14 | B14 | 2.73 | 2.4 | 1.63 | 1.3
15 | B15 | -1.63 | -3.47 | -2.68 | -1.11
16 | B16 | -1.56 | -0.319 | 2.09 | 0.937
17 | B17 | 0.152 | 2.64 | 2.01 | 3.74
18 | B18 | 3.32 | 2.03 | 0.449 | -0.11
19 | B19 | 0.941 | -0.571 | -0.022 | 0.317
20 | B20 | -1.18 | -1.96 | -1.11 | -0.267
21 | B21 | 3.04 | 1.62 | 1.39 | 0.0233
22 | B22 | -2.3 | -2.72 | -2.62 | -2.01
23 | B23 | -2.01 | -2.73 | -2.35 | -2.1
24 | B24 | -0.992 | -1.44 | -0.727 | -1.13
25 | B25 | 2.39 | 3 | 1.83 | 0.77
26 | B26 | -2.34 | -2.76 | -2.86 | -2.48
27 | B27 | -2.81 | -1.6 | -3.49 | -3
28 | B28 | -0.246 | 1.36 | 1.98 | 2.24
29 | B29 | 2.72 | 3.74 | 1.9 | 1.47
30 | B30 | -1.71 | -1.32 | 0.752 | 1.34
